HepG2 tox-1 = kills HepG2 cells in TGF-b inhibitor counter-screen. HepG2 CAGA-GFP viability, ATP luminescence, 18 h. Potency, µM (titrated, usually from 46.1 µM), without a hit: top-dose activity change, negative = cytotoxicity, actives largely listed as cytotoxic. 0.76% of 410,000 active. AID 588856; further: potency means the concentration at half of the fitted maximal effect
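HepG2 CAGA-GFP cells (1000/well, DMEM with 1% FBS) received compound, then TGF-beta at 500 pg/mL final, and were incubated 18 hours at 37 degrees C. Viability was read by CellTiter-Glo luminescence. Media-only wells were set as complete cell-killing and DMSO as no toxicity.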
ATXN2 expr inh = ATXN2 expression inhibition; Potency, µM (doses to about 57 µM), for the others: at the highest dose activity change, negative = inhibition, most hits filed as inhibitors; 0.72% of 360,000 active; HEK-293 ATXN2-luciferase reporter, luminescence, 24 h; further: potency means the concentration at half of the fitted maximal effect; on the % scale 0 is the no-effect control and ±100 the full control effect; nearly all actives have a fitted effect of over 55% in size
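ATXN2-luciferase reporter cells (luciferase flanked by upstream and downstream ATXN2 gene portions) were treated 24 h at 37 °C with compounds at up to 57 uM. SteadyGlo luminescence gave expression; GF-AFC fluorescence gave viability.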
DRD3 agonist = agonists of human D3 dopamine receptor. D3R DiscoveRx beta-arrestin cells, luminescence, 90 min. max activation, %. 0.58% of 410,000 active. AID 652048; in the data active means max activation above about 30%; further: 0% is about no effect
Target sequence (P35462 whole entry, looked up): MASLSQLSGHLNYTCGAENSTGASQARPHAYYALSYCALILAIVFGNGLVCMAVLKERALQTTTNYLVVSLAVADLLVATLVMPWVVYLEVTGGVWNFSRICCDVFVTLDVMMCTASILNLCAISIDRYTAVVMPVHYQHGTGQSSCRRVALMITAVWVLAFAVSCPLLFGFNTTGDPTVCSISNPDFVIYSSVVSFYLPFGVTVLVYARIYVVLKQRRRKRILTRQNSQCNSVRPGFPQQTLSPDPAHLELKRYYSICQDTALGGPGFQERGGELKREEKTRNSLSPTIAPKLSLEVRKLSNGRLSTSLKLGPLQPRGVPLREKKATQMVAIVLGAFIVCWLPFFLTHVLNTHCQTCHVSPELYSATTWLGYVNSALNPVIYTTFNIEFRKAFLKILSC
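Agonist mode: compounds and dopamine controls were applied to plated cells for 90 min at 37 degrees C after an overnight attachment at 1500 cells/well. Luminescent read-out followed 30 - 60 minutes at room temperature with DiscoveRx detection reagent.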
S2 tox = reduces viability in counter-screen for ATXN expression inhibitors. S2 cells (HEK-293 line with an ATXN2-luciferase reporter) viability, CellTiter-Fluor protease fluorescence, 24 h. 0.49% of 400,000 active. AID 651635. Potency, µM (series often up to 56.7 µM), usual class: cytotoxic; further: potency means the concentration at half of the fitted maximal effect; nearly all actives have a fitted effect of over 40% in size
TGFb inhibitor = blocks TGF-b signaling. Potency, µM (titrated, usually from 46.1 µM), for the others: at the top dose activity, negative = inhibition, hits mostly inhibitors. 1.2% of 410,000 active. AID 588855. HepG2 CAGA-GFP TGF-b/SMAD3 reporter, GFP fluorescence, 18 h; TGF-beta stimulated, 500 pg/mL final; further: potency means the concentration at half of the fitted maximal effect; on the % scale 0 is the no-effect control and ±100 the full control effect; nearly all actives have a fitted effect of over 65% in size
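Using HEPG2 CAGA-GFP reporter cells at 1000 cells/well, we pinned test compounds, stimulated with recombinant TGF-beta (500 pg/mL final) and measured total well GFP after 18 h.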
DRD3 antagonist = blocks the human D3 dopamine receptor. 2.5% of 360,000 active. max response, negative = inhibition, %. D3R cells, DiscoveRx beta-arrestin luminescence, antagonist mode; hits give low values. AID 652054. P35462; in the data active means max response below about -50%; inconclusive means no clear call, values can overlap the other calls; further: on the % scale 0 is the no-effect control and ±100 the full control effect
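Cells expressing the human receptor were seeded at 1500 cells/well, incubated overnight at 37 degrees C in 5% CO2, then exposed to library compounds with dopamine controls for 90 minutes at 37 degrees C before luminescent detection.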
TGFb CAGA inh = confirmation of TGF-b signaling inhibitors in HepG2 reporter cells; shares compounds with TGFb inhibitor; HepG2 CAGA-GFP TGF-b reporter, GFP fluorescence, 18 h; cells stimulated with TGF-beta, 500 pg/mL; Potency, µM (titrated, usually from 46.1 µM), for the others: at the top dose activity, negative = inhibition, usual class: inhibitors; 63% of 1,600 active; further: potency means the concentration at half of the fitted maximal effect; on the % scale 0 is the no-effect control and ±100 the full control effect; nearly all actives have a fitted effect of over 65% in size
HepG2 tox-2 = counter-screen for TGF-b inhibitors: cytotoxicity in HepG2 cells | 27% of 1,600 active | HepG2 CAGA-GFP viability, ATP luminescence, 18 h; cells stimulated with TGF-beta, 500 pg/mL | shares compounds with TGFb inhibitor | Potency, µM (highest dose often 46.1 µM), for the others: at the highest dose activity, negative = cytotoxicity, most hits filed as inhibitors; further: potency means the concentration at half of the fitted maximal effect; on the % scale 0 is the no-effect control and ±100 the full control effect; nearly all actives have a fitted effect of over 70% in size
CCL64 TGFb inh = blocks TGF-b signaling in CCL64 reporter cells | shares compounds with TGFb inhibitor | CCL64 CAGA-GFP reporter, TGF-b stimulated, GFP fluorescence, 18 h | Potency, µM (series often up to 46.1 µM), without a hit: at the top dose activity, negative = inhibition, hits mostly inhibitors | 41% of 1,600 active | AID 720536; further: potency means the concentration at half of the fitted maximal effect; nearly all actives have a fitted effect of over 65% in size
COP TGFb inh = blocks TGF-b signaling in HepG2 COP reporter. shares compounds with TGFb inhibitor. HepG2 COP-GFP TGF-b reporter, GFP fluorescence, 18 h; cells stimulated by added recombinant TGF-beta. Potency, µM (top dose mostly 46.1 µM), for inactives: at the highest dose activity, negative = inhibition, usual class: inhibitors. 3% of 1,600 active. AID 720537; further: potency means the concentration at half of the fitted maximal effect; nearly all actives have a fitted effect of over 70% in size
* hit, by the source's call; i = inactive; u = inconclusive; x = not tested or not shown. Shown are actives, neighbours in structure and some others; about 4.7% of the full set was active somewhere. Unless noted, the call rests on the fitted dose curve; in most records, active means well fitted curve in the direction sought with a large enough effect; inconclusive means small, poorly fitted or top-dose-only effect, or another doubt; inactive means no such curve, though single readings can be large; an effect the other way counts as inactive or inconclusive.

SMILES | HepG2 tox-1 | ATXN2 expr inh | DRD3 agonist | S2 tox | TGFb inhibitor | DRD3 antagonist | TGFb CAGA inh | HepG2 tox-2 | CCL64 TGFb inh | COP TGFb inh
O=C(CSc1n[nH]c(-c2ccncc2)n1)Nc1ccccn1 | 0.3% | -13.4% | 2.6 | i | 11.2µM* | -14.4 | 16.4µM* | -0.6% | u | -14.7%
Cc1ccccc1N=C1Nc2ccc(Cl)cc2N[C@]12C[C@H]1CCCC(=O)N3CC[C@@H](C2)[C@@H]13 | 7.6% | x | x | x | 4.4% | x | x | x | x | x
CC(=O)Nc1ccc(C(=O)OCC(=O)N(c2ccccc2)C2CCS(=O)(=O)C2)cc1 (centres undefined) | 0.6% | x | -3.5 | u | -3.9% | -0.8 | x | x | x | x
CCC1CCc2nc3sc(C(=O)Nc4ccc(F)cc4F)c(N)c3cc2C1 (centres undefined) | -3.5% | 5.8% | -6.3 | i | -10.5% | x | x | x | x | x
CC(NC1=CC(=O)c2cccnc2C1=O)C(O)c1ccccc1 (centres undefined) | 5.01µM* | u | -23.6 | u | 5.01µM* | u | 5.8µM* | 5.17µM* | u | 13µM*
O=C(Nc1ccc(Br)cc1)c1cccc(S(=O)(=O)Nc2cnc3ccccc3c2)c1 | -26.9% | -17.2% | 15.2 | i | 12.6µM* | -2.8 | 8.2µM* | u | 23.1µM* | 91.9%
O=[N+]([O-])c1cc2no[n+]([O-])c2cc1N1CCCCC1 | 5.5% | 9.47µM* | -7.1 | 5.32µM* | 2.82µM* | u | 1.64µM* | 6.51µM* | 3.66µM* | u
Cc1cnc(C)c(-c2cccc3c2OC(CNC(=O)C2(c4ccc(Cl)cc4)CC2)C3)n1 (centres undefined) | x | x | x | i | x | x | x | x | x | x
O=C1NC(c2cccc3ccccc23)Nc2ccccc21 (centres undefined) | -28.7% | 14.0% | -3.7 | u | 3.55µM* | -24.3 | 2.59µM* | u | 6.51µM* | 7.8%
COc1ccc(-c2cc(-c3ccc(C)cc3)nc3c2COc2ccccc2-3)cc1 | -3.1% | 0.0% | -6.9 | i | 1.0% | x | x | x | x | x
COc1ccc(C[C@@H]2CN3C(=NC[C@@H]3Cc3ccc(O)cc3)N2C[C@H](C)NC(=O)CCC2CCCCC2)cc1 | -21.7% | -36.1% | -43.4 | u | 12.6µM* | 0.0 | -86.1% | u | u | 106.2%
Cc1nn(-c2ccccc2)c(C)c1/C=N/n1c(-c2ccc(Cl)cc2)n[nH]c1=S | 5.9% | -27.5% | -1.2 | i | -34.5% | -23.8 | x | x | x | x
COc1ccc(CC2C(=O)NC(C)C(=O)N(C)C3Cc4ccc(cc4)Oc4cc(ccc4O)CC(C(=O)NC(C)C(=O)NC(C)C(=O)N2C)N(C)C3=O)cc1 (centres undefined) | 10.9% | 0.238µM* | 2.0 | 0.0597µM* | -106.7% | 1.9 | 0.0184µM* | 0.206µM* | 0.0206µM* | -7.9%
COc1cccc2c1C(=O)c1c(O)c3c(c(O)c1C2=O)C[C@@](O)(C(=O)CO)C[C@@H]3OC1CC(N)C(O)C(C)O1 (some centres undefined) | 13.8% | u | -10.7 | 11.9µM* | 5.62µM* | -22.6 | 2.59µM* | 1.3µM* | 3.26µM* | 14.7%
C=C1CCC2C(C)(C)[C@H](O)CC[C@@]2(C)[C@@H]1COc1cc(=O)oc2ccccc12 (some centres undefined) | -86.8% | u | 19.4 | u | u | 32.3 | x | x | x | x
Cc1ccnc2ccc([N+](=O)[O-])cc12 | -10.4% | x | x | x | u | x | x | x | x | x
COc1cccc(CC2(CO)CCCN(Cc3ccc(CO)o3)C2)c1 (centres undefined) | -2.5% | -14.1% | 2.6 | i | -3.6% | 1.9 | x | x | x | x
CCOc1ccc(C2CC(=O)N(Nc3ccc([N+](=O)[O-])cc3[N+](=O)[O-])C2=O)cc1 (centres undefined) | 1.3% | -5.1% | -13.4 | i | -15.4% | u | x | x | x | x
CCOC(=O)c1[nH]c(C)c(C(=O)OCC)c1C | 19.6% | 37.9% | -1.9 | i | u | -20.2 | x | x | x | x
CCOC(=O)c1ccc2c(c1)nc(C1CCN(S(=O)(=O)c3cccs3)CC1)n2CC | -17.1% | u | 6.8 | u | u | 17.4 | u | u | -9.8% | 25.1%
COc1ccc(-c2nc3c4ccccc4ccn3c2Cc2ccc(C)cc2)cc1OC | -13.5% | 16.4% | -8.6 | u | 12.6µM* | -5.4 | 25.9µM* | -17.0% | 18.4µM* | 14.9%
CC[C@]12c3[nH]c4cc(-c5ccco5)ccc4c3CCN1C(=O)[C@@H](CC(=O)NCc1cccc(C(F)(F)F)c1)C[C@@H]2C(=O)N1CCN(C(=O)C2CC2)CC1 | -4.7% | u | 0.4 | u | 10µM* | 8.6 | 14.6µM* | u | u | 25.1%
CCC1Oc2ccc(C)cc2N(CC(=O)N(Cc2ccc(C)o2)C2CCCC2)C1=O (centres undefined) | 3.3% | -4.0% | -6.5 | i | 17.8µM* | u | 11.6µM* | -26.0% | u | -2.5%
O=C(CN1CCN(c2ccccn2)CC1)Nc1ccc(F)c(F)c1 | -0.3% | -12.8% | 22.1 | i | 7.8% | 17.9 | x | x | x | x
CCCCCC(=O)Nc1cccc(C2=NOC3(C2)C[C@H](C(N)=O)N(C(=O)c2ccccc2C(=O)c2ccccc2)C3)c1 (some centres undefined) | -20.7% | -23.8% | 1.6 | i | 11.2µM* | 19.1 | u | -9.6% | u | 2.7%
CCC(C(=O)NCc1ccccc1Cl)n1nc(C)c2sc3ccccc3c2c1=O (centres undefined) | -1.2% | x | -5.3 | x | 12.9% | x | x | x | x | x
CCCOc1ccc(NC(=O)CC2C(=O)N(c3ccccc3)C(=O)N2CCC(C)C)cc1 (centres undefined) | -25.9% | x | 1.4 | x | u | x | x | x | x | x
CS/C(=N\S(=O)(=O)c1cccs1)Nc1ccc(F)c(Cl)c1 | -4.2% | -9.1% | -4.3 | i | 8.91µM* | -19.8 | u | -14.5% | -18.5% | -6.8%
CCOC(=O)C1=C[C@@H](C(C)(C)C)N(S(=O)(=O)c2ccc([N+](=O)[O-])cc2)[C@H]1c1ccccc1 | -14.6% | -20.2% | -2.5 | i | u | 10.4 | u | -3.2% | u | -0.5%

High-throughput results from PubChem BioAssay.
